From PubChem BioAssay AID463212 (Sanford-Burnham Center for Chemical Genomics, 2010)
Among all 330,000 compounds or so, about 4,400 (1.3%) were called active. The list comes from a sample in which actives are over-represented; it also holds similar structures and randomly drawn compounds. A number with no mark means an inactive call.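 How the source made its calls: active means growth inhibition of the mutant yeast at or above 50%; inactive means the rest.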

Experiment: growth inhibitors of tim23-1 mutant yeast, primary screen, luminescence, uHTS (AID 463212);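 further: temperature-sensitive mutant grown at 25 °C; plate controls were DMSO-treated mutant yeast for no effect and medium wells lacking yeast for full effect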
Conditions: S. cerevisiae tim23-1 growth, BacTiter-Glo luminescence, 24 h; at 20 µM; hits give high values

Question: With `O=C(Nc1ccc(N2CCOCC2)cc1)c1ccc2c(c1)OCO2` as the compound, how does the inhibition read?
Answer: Its inhibition is 10.9%.

Question: Which inhibition does the source give for `CSCC[C@H](NC(=O)N1CCn2c1nc1ccccc12)C(=O)NCc1ccc2c(c1)OCO2` here?
Answer: Its inhibition is -0.587%.

Question: For `CCCCCCc1cc2cc(-c3nnc(-c4ccccc4)o3)c(=O)oc2cc1O`, which inhibition is on record?
Answer: The inhibition was 7.67%.

Question: With `O=c1nc2s/c(=C\c3ccco3)c(=O)n2nc1Cc1ccccc1` as the compound, how does the inhibition read?
Answer: The inhibition was 65.5% (active).

Question: Which inhibition does the source give for `CCN(CC)c1ccc(NC(=O)C2CCC(CNc3c(N4CCCC4)c(=O)c3=O)CC2)c(C)c1` (stereo not given) here?
Answer: The inhibition was 2.65%.

Question: Which inhibition does the source give for `N#Cc1cccc(CSc2ncnc(N)n2)c1` here?
Answer: Its inhibition is 10.7%.

Question: With `CCOc1ccc(N/C(N)=N/c2nc(C)c(C)c(=O)[nH]2)cc1` as the compound, how does the inhibition read?
Answer: Its inhibition is 12.2%.

Question: Which inhibition does the source give for `CCOC(=O)c1cc2cc(-c3c(C(=O)OCC)oc4cc(O)cc(O)c4c3=O)ccc2o1` here?
Answer: The inhibition was 14.3%.

Question: For `O=C(CN1C(=O)C2C3C=CC(C3)C2C1=O)NCC1COc2ccccc2O1` (stereo not given), which inhibition is on record?
Answer: The inhibition was 18.2%.

Question: For `Cc1ccc(-c2nn(C(C)(C)C)c3ncnc(N)c23)cc1`, which inhibition is on record?
Answer: The inhibition was 57.5% (active).

Question: For `S=C(NCCCc1ccccc1)Nc1ccc(Br)cc1`, which inhibition is on record?
Answer: Its inhibition is 62.8% (active).

Question: With `Cc1ccc(-c2cc(C(=O)N3CCc4ccccc4C3)no2)cc1` as the compound, how does the inhibition read?
Answer: Its inhibition is 15.5%.

Question: Which inhibition does the source give for `O=C(CCc1ccccc1)NNC(=O)COc1ccc(Cl)cc1` here?
Answer: The inhibition was 7.58%.

Question: With `Cc1cc(NC(=O)CSCc2nc(-c3cccc(Cl)c3)oc2C)no1` as the compound, how does the inhibition read?
Answer: The inhibition was 1.1%.

Question: For `O=C(COc1ccccc1F)Nc1nc(-c2ccccn2)cs1`, which inhibition is on record?
Answer: The inhibition was 28.7%.

Question: Which inhibition does the source give for `C/C(N)=C(/C#N)C(=O)COC(=O)c1cc(-c2ccc(C)cc2)nc2ccccc12` here?
Answer: Its inhibition is 3.42%.

Question: With `O=C(/C(=C/c1cccc(Cl)c1)c1nc2ccccc2[nH]1)c1ccccc1` as the compound, how does the inhibition read?
Answer: The inhibition was 44.9%.

Question: With `CNC(=O)COc1ccc(S(=O)(=O)Nc2ccccc2)cc1` as the compound, how does the inhibition read?
Answer: Its inhibition is 8.77%.

Question: Which inhibition does the source give for `CCN1/C(=C\c2ccc3ccccc3[n+]2CC)Sc2cc(C)ccc21` here?
Answer: The inhibition was 51.5% (active).

Question: For `CC(C)(C)c1ccc(C(=O)N2CCN(CCNC(=O)C(=O)Nc3ccc(F)cc3)CC2)cc1`, which inhibition is on record?
Answer: Its inhibition is 16.2%.

Question: Which inhibition does the source give for `CN1CCN(C(CNS(=O)(=O)c2cccs2)c2cccnc2)CC1` (stereo not given) here?
Answer: Its inhibition is 7.24%.

Question: With `O=C(CNC(=O)c1cccs1)N/N=C/c1cccc(Br)c1` as the compound, how does the inhibition read?
Answer: The inhibition was 16.1%.

Question: With `COc1cc(/C=C(\C#N)c2nc3ccccc3[nH]2)ccc1O` as the compound, how does the inhibition read?
Answer: The inhibition was 56.4% (active).

Question: With `CCc1ccccc1NC1c2ccccc2C(=O)N1c1cccnc1` (stereo not given) as the compound, how does the inhibition read?
Answer: The inhibition was -9.01%.

Question: Which inhibition does the source give for `CC(=O)Oc1ccc2c(c1)C(=O)c1ccccc1C2=O` here?
Answer: Its inhibition is 50.2% (active).

Question: Which inhibition does the source give for `Cc1ccsc1C1C(C#N)=C(N)OC2=C1C(=O)CC(C)(C)C2` (stereo not given) here?
Answer: The inhibition was 15.8%.

Question: Which inhibition does the source give for `CCN(C(=O)COC(=O)C1CCN(S(=O)(=O)c2ccc(C)c(C)c2)CC1)C1CCS(=O)(=O)C1` (stereo not given) here?
Answer: The inhibition was 0.758%.

Question: For `COc1ccc(NC(C)=O)cc1NC(=O)CN1CCN(C2c3ccccc3-c3ccccc32)CC1`, which inhibition is on record?
Answer: The inhibition was 26.8%.

Question: Which inhibition does the source give for `COc1cc([N+](=O)[O-])ccc1NC(=O)COC(=O)CCOc1ccc(C)cc1` here?
Answer: Its inhibition is 73.7% (active).

Question: Which inhibition does the source give for `CC1CCCCC1NC(=O)C1CCCN1S(=O)(=O)c1cccc2nsnc12` (stereo not given) here?
Answer: The inhibition was 6.89%.

Question: Which inhibition does the source give for `COc1cc(C2CC(=O)Oc3cc(OC)c(OC)c(OC)c32)cc(OC)c1OC` (stereo not given) here?
Answer: Its inhibition is 27.3%.

Question: With `Cc1ccc(C(=O)O/N=C(\N)c2ccccn2)cc1Cl` as the compound, how does the inhibition read?
Answer: The inhibition was 6.93%.

Question: With `CCC(C)n1c(-c2cc(OC)c(OC)c(OC)c2)nc2nc3ccccc3nc21` (stereo not given) as the compound, how does the inhibition read?
Answer: Its inhibition is 19.1%.

Question: Which inhibition does the source give for `Cc1ccc(NNC(=O)c2c(F)cccc2Cl)cc1Cl` here?
Answer: The inhibition was 44.2%.

Question: With `Cc1cccc(N(C)C(=O)c2cc3c(=O)[nH]c4ccc(C)cc4c3s2)c1` as the compound, how does the inhibition read?
Answer: The inhibition was 6.52%.

Question: For `Cc1c(S(=O)(=O)NCc2ccccc2)c(=O)n(C)c(=O)n1C`, which inhibition is on record?
Answer: Its inhibition is 4.82%.

Question: For `O=C(O)c1cc(S(=O)(=O)N2CCCCCC2)c(Cl)cc1Cl`, which inhibition is on record?
Answer: The inhibition was 8.13%.

Question: Which inhibition does the source give for `Cc1cc(C)c(-c2c(O)c3ccccc3n(C)c2=O)c(C)c1` here?
Answer: Its inhibition is 4.89%.

Question: With `CN(C)C(=O)c1cc(Br)ccc1Cl` as the compound, how does the inhibition read?
Answer: The inhibition was -8.05%.

Question: Which inhibition does the source give for `N/C(=N\OC(=O)CCc1ccccc1)c1ccc(Cl)cc1` here?
Answer: The inhibition was 73.6% (active).

Question: Which inhibition does the source give for `CN(C(=O)COC(=O)CNC(=O)C12CC3CC(CC(C3)C1)C2)c1ccccc1` here?
Answer: Its inhibition is 3.66%.

Question: Which inhibition does the source give for `COc1ccc2[nH]c(C(=O)N/N=C/c3cc(OC)c(OC)c(OC)c3)cc2c1` here?
Answer: Its inhibition is 20.6%.

Question: For `CC(C)c1ccc(S(=O)(=O)NC2CCCC2)cc1`, which inhibition is on record?
Answer: The inhibition was 23.4%.

Question: With `CC1=NOC(=O)/C1=C\c1ccccc1` as the compound, how does the inhibition read?
Answer: The inhibition was 16.8%.

Question: Which inhibition does the source give for `CCCCOc1ccc(CON(C(C)=O)C(C)=O)cc1Cl` here?
Answer: Its inhibition is 27%.

Question: With `O=C(COC(=O)C1CCCO1)Nc1nc(-c2ccc(F)cc2)cs1` (stereo not given) as the compound, how does the inhibition read?
Answer: Its inhibition is 11.2%.

Question: For `NC(=O)c1cc(-c2cccnc2)nc2ccc(Br)cc12`, which inhibition is on record?
Answer: Its inhibition is -4.37%.

Question: Which inhibition does the source give for `Cc1ccccc1OCC(=O)Nc1ccc2c(c1)ncn2C` here?
Answer: Its inhibition is 20%.

Question: With `COC(=O)c1ccc2c(C(C)(C)O)c(C(C)(C)O)[nH]c2c1` as the compound, how does the inhibition read?
Answer: The inhibition was 5.76%.

Question: With `CC1(c2ccccc2)CC(C)(C)N(C(=O)c2cc([N+](=O)[O-])cc([N+](=O)[O-])c2)c2ccccc21` (stereo not given) as the compound, how does the inhibition read?
Answer: Its inhibition is 4.81%.

Question: For `N/C(Cc1ccc([N+](=O)[O-])cc1)=N\OC(=O)COc1ccc2ccccc2c1`, which inhibition is on record?
Answer: The inhibition was 60.5% (active).

Question: With `O=C(CN(C(=O)c1csnn1)c1ccc(Br)cc1)NC1CCCC1` as the compound, how does the inhibition read?
Answer: Its inhibition is 6.83%.

Question: For `CCCc1c(C(=O)O)cnn1-c1ccc(Cl)cc1`, which inhibition is on record?
Answer: The inhibition was 13.8%.

Question: With `O=C(Nc1ccc(S(=O)(=O)Nc2ccccn2)cc1)c1ccccc1` as the compound, how does the inhibition read?
Answer: The inhibition was -13.7%.

Question: With `CC1CC2=C(CC1/C=N/NC(N)=S)C(C)(C)CCC2` (stereo not given) as the compound, how does the inhibition read?
Answer: The inhibition was 50.5% (active).

Question: Which inhibition does the source give for `CC(=NCc1ccco1)C1=C(O)c2ccccc2C1=O` here?
Answer: The inhibition was 50.3% (active).

Question: Which inhibition does the source give for `CCc1ccc2oc(-c3ccc(N)cc3)nc2c1` here?
Answer: Its inhibition is 65.6% (active).

Question: Which inhibition does the source give for `Cc1ccc2nc(Nc3ccccc3O)nc(-c3ccccc3)c2c1` here?
Answer: The inhibition was 24.4%.

Question: Which inhibition does the source give for `C/C(=N/NC(=O)c1cc(Cl)ccc1O)C12CC3CC(CC(C3)C1)C2` here?
Answer: The inhibition was 54.5% (active).

Question: Which inhibition does the source give for `N#C/C(=C\c1cccnc1)C(=O)Nc1ccc(SC(F)F)cc1` here?
Answer: The inhibition was 76.7% (active).
